In PubChem BioAssay AID445 (National Center for Advancing Translational Sciences (NCATS), 2006):
About 40 (0.04%) of roughly 110,000 compounds were called active. Not shown: some 22% with an inconclusive outcome. Calls follow the shape of the dose curve; as a rule, active = well fitted curve in the direction sought with a large enough effect in the signal ratio (not every such curve was filed as active); inconclusive = small, poorly fitted or top-dose-only effect, or a change in a side signal; inactive = flat fitted curve, though single readings scatter; the % refers to the signal ratio. Many of the other results were omitted from the sample, so actives are more common in it than they were.

assay: IkB Signaling; details: ABC-DLBCL IkBa-CBG/CBR dual luciferase ratio, 4 h; series mostly up to 57.1 µM; IkBa stabilization activation: at the top concentration;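 also: 0% = basal untreated cells and 100% = reference inhibitor full response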
From the text: NIH Molecular Libraries Screening Centers Network [MLSCN]
NIH Chemical Genomics Center [NCGC]
Nuclear factor kappa-B (NF-kappa-B) plays an important role in normal B cell development and survival. Diffuse large B cell lymphoma (DLBCL) is the most commonly observed type of non-Hodgkin's lymphoma. Gene expression analysis has identified an activated B cell-like subtype of DLBCL (ABC-DLBCL) which expresses known NF-kappa-B target genes. […] However, targets upstream of IKK have been largely unexplored and so nodes upstream of IKK in the NF-kappa-B pathway remain untested due to the lack of chemical probes.
A cell-sensor assay for I-kappa-B-alpha stabilization was developed with NIH investigator Dr. R. Eric Davis in Dr. Louis M. Staudt's laboratory. The assay uses green (CBG68) and red (CBR) emitting beetle luciferases [Chroma-Glo(TM) developed by Promega Corp.] where the green luciferase is fused to I-kappa-B-alpha and the red luciferase is present in its native state. Both luciferase genes are stably present in the OCI-Ly3 human ABC DLBCL cell line, but their expression is under the control of tetracycline-inducible promoters. Following the addition of doxycycline to induce expression of the luciferases, the green luminescence in control cultures rises only slowly because the CBG fusion partner I-kappa-B-alpha is targeted by IKK activity for rapid degradation. In contrast, green luminescence rises rapidly in the presence of proteasome inhibitors or IKK inhibitors. The rise in red luminescence of CBR is not affected by proteasome or IKK inhibitors, and serves as normalization for cell number and nonspecific effects. Compounds were screened as a concentration-titration series that ranged from 57 uM to 0.7 nM.
NCGC Assay Protocol Summary:
Cells were seeded in 1536-well plates at 5000 cells/3ul in IMDM medium containing 0.5% FBS, w/o phenol red, L-glutamine, 25 mM HEPES, 3 mg/ml sodium bicarbonate. After centrifugation for 1 min. at 1000 rpm, 23 nl of compounds or DMSO were delivered to each well using a pin tool. Then 1ul 80ng/ml doxycycline was dispensed into white solid 1536-well plates and the plates were incubated at 37C/5% C02 in a cell incubator for 4 hrs. Then 4 ul Chroma-Glo luminescent substrate mix (Promega) was added to each well. The plate was incubated at R.T. for 10-15 min. The plates were measured on a ViewLux plate reader for green luminescence (540/20 nm filter) and red luminescence (618/8 nm filter). The green and red luminescent signals were corrected for red and green luminescence filter overlap using previously determined filter calibration constants (determined using the procedure outlined in the Promega Technical Manual). The %Activity was determined from the ratio of corrected green/red luminescent values. Green luminescent and ratio %Activity was determined by normalizing to the difference in signal between basal cells (0% Activity) and cells incubated with 10 uM of the proteasome inhibitor MG-132 (100% Activity). Red luminescent %Activity was normalized to the difference between red luminesence in basal cells (0%Activity) and zero luminescence (-100% Activity).
Concentration-response curves were fitted to the signals arising from the green luminescence (I-kappa-B-alpha-luciferase fusion; IkB-luc) and the red luminescence (unfused luciferase; luc) as well as the calculated ratio. The concentration-effect curves were then classified based on curve quality (r2), response magnitude and degree of measured activity. Compounds were then categorized based on their concentration-response curves for all three datasets (Ikb-luc, luc and ratio).
Keywords: IKK, I-kappa-B, IkB, IkBa, cytotoxicity, luminescence, MLSMR, MLSCN, NIH Roadmap, qHTS, NCGC

IkBa stabilization activation, inactive:
Cc1ccc(-c2cnc(C3CC3)o2)cc1S(=O)(=O)Nc1cccc(C)c1C -1.63%, CC(C)c1ccc(NC(=O)Cn2c3ncccc3c(=O)n2-c2ccccc2)cc1 -1.21%, Cc1ccc(C)c(N2C(=O)N(Cc3c(F)cccc3Cl)c3ccccc3S2(=O)=O)c1 9.61%, Cc1ccccc1CN1CCC(CNC(=O)c2c(C)oc3ncnc(N4CCCCC4)c23)CC1 0.0466%, COc1ccc(S(=O)(=O)N2CCCCC2)cc1C(=O)NC1CCS(=O)(=O)C1 (stereo unspecified) 1.49%, COC(=O)C1=C(c2ccccc2)c2ccccc2S(=O)(=O)N1CC(=O)Nc1ccccc1C(F)(F)F -1.32%, O=c1cc(-c2ccccc2)n2c(SCc3ccccc3)nnc2[nH]1 49.6%, COc1ccc(-c2nc3sc(CCNC(=O)C(C)(C)C)c(C)n3n2)cc1 -2.83%, COc1ccc(-n2c(SC)nc3sc4c(c3c2=O)CCN(C(C)=O)C4)cc1 1.77%, Cn1c(=O)oc2cc(S(=O)(=O)CCC(=O)NCCc3ccc(Cl)cc3)ccc21 -1.07%, Cc1cccc(NC(=O)CSc2nc(-c3ccco3)cc(C(F)(F)F)n2)c1C 1.98%, Cc1ccc(Cn2c(CCCNC(=O)C3CCCCC3)nc3ccccc32)cc1 0.788%, Cc1nc2nc(SCC(=O)N(Cc3ccccc3)C(C)C)nn2c(C)c1Cc1ccccc1Cl 3.24%, Cc1ccc(NC(=O)c2oc3ccccc3c2NC(=O)Cc2cccs2)cc1 0.174%, Cc1ccc(S(=O)(=O)n2nc(-c3ccc(Cl)cc3)nc2NCc2ccccc2)cc1 1.79%, CCC(=O)N1CCc2cc(S(=O)(=O)NC(Cc3ccccc3)C(=O)NCc3ccccc3)ccc21 (stereo unspecified) 0.67%, CSc1cccc(NC(=O)CN2C(=O)CCc3cc(S(=O)(=O)N4CCCCC4)ccc32)c1 3.58%, Cn1c(=O)c2c(ncn2CC(=O)Nc2cccc(C(F)(F)F)c2)n(C)c1=O 6.05%, CCCC(=O)Nc1c(O)c2ccccc2[nH]c1=O -0.355%, O=C(NCCCO)c1nn(-c2ccc(Cl)cc2)nc1CO -1.87%, O=C(NC1CC(=O)N(c2ccc(F)cc2)C1)c1cccs1 (stereo unspecified) 0.355%, CCOc1ccc(N(CC)C(=O)c2noc3c2COc2ccc(C)cc2-3)cc1 -0.625%, OCc1cnc(SCc2ccc(F)cc2)n1Cc1ccc(F)cc1 1.24%, CCOc1ccccc1CNC(=O)c1cnc2c(-c3ccc(OCC)c(OCC)c3)c(C)nn2c1C -1.18%, CCN(CC)CCNC(=O)CN1N=C(c2ccc(OC)cc2)CCC1=O -1.9%, CCOc1cccc2sc(N3CCN(C(=O)C4CC4)CC3)nc12 -4.76%, COc1ccc(-c2nc3c4ccccc4n(CC(=O)Nc4ccc(C(C)=O)cc4)c(=O)n3n2)cc1 -0.837%, COc1cccc(CNC(=O)CCC(=O)N2CC3CCCN3c3ccccc32)c1 (stereo unspecified) 1.48%, CCOc1cc(CNC(=O)c2sc3ncnc(N(C)C4CCCCC4)c3c2C)ccc1OC -1.17%, CC(C)(C)OC(=O)N1CCC(c2c(C(=O)NCc3ccccn3)cnn2-c2ccc(F)cc2)CC1 0.0918%, O=C(NCc1ccc(F)cc1)c1ccc2nc(N3CCCCC3)sc2c1 -0.827%, Cc1cc(C)cc(NS(=O)(=O)c2ccc(-c3cc(C)no3)s2)c1 2.64%, Cc1ccccc1-c1nc(CS(=O)(=O)CC(=O)NC(C)c2ccccc2)c(C)o1 (stereo unspecified) -1.28%, O=C(c1ccc2c(c1)N(Cc1ccccc1F)C(=O)c1ccccc1S2(=O)=O)N1CCOCC1 -0.457%, COc1ccc(C2c3c(oc4ccccc4c3=O)C(=O)N2Cc2ccc3c(c2)OCO3)cc1 (stereo unspecified) 3.44%, Cc1cc(C)cc(NC(=O)c2cnc3sc(N4CCCC4)nn3c2=O)c1 -3.48%, Cc1cccc(Cc2c(C)nc3nc(SCc4ccccc4Cl)nn3c2C)c1 2.23%, Cc1cc(C)n(-c2ccc(Cl)c(C(=O)O)n2)n1 1.24%, COc1cc(OC)c(OC)cc1/C=C/c1nc2ccccc2c(=O)n1-c1ccc(Br)c(C)c1 -1.32%, COc1ccc(CNc2nc(-c3ccc(Cl)cc3)cc(C(F)(F)F)n2)cc1 -1.22%, CCOC(=O)c1sc(NC(=O)/C=C/c2ccc(C(C)C)cc2)c(C(=O)OCC)c1C -4.34%, CCC1CN(S(=O)(=O)c2cc(-c3cc(C)no3)ccc2C)c2cc(C)ccc2O1 (stereo unspecified) 0.0798%, Cc1c(-c2nc(-c3ccc4c(c3)OCO4)no2)nnn1-c1ccc(Br)cc1F -3.96%, COc1ccc(CCNC(=O)Cn2c(=O)cc(C(F)(F)F)c3c(C)nn(C)c32)c(OC)c1 0.371%, CCCOc1ccc(CNC(=O)C2CCN(c3nn4c(=O)cc(C)nc4s3)CC2)cc1 -0.122%, COc1cc(NC(=O)Cn2nc(-c3ccc(C)c(C)c3)ccc2=O)cc(OC)c1 -1.19%, COc1ccccc1Cc1nc2ccccc2nc1SCC(=O)N1CCCc2ccccc21 0.565%, COCCNC(=O)c1cc(-c2cccc(Cl)c2)on1 68.5%, Cc1ccc(S(=O)(=O)N2CCc3cc(C(=O)Nc4ccc(Cl)cc4C)ccc32)cc1 -1.18%, Cc1ccc(NC(=O)Cn2nnc3sc4c(c3c2=O)CCC(C)C4)cc1 (stereo unspecified) -2.75%, CCN(CC)C(=O)CSc1nc2cc3c(cc2c(=O)n1CCCC(=O)NCc1ccc2c(c1)OCO2)OCO3 -2.8%, CCOc1ccc(NC(=O)CCC(=O)N2CC(C)Oc3ccc(C)cc32)cc1 (stereo unspecified) 0.778%, CCCC(=O)N1CCN(c2nc3c(OC)ccc(C)c3s2)CC1 -4.62%, CC1=C(c2ccc(C)c(C)c2)S(=O)(=O)NC1=NCc1ccccc1Cl 1.34%, CN1C(=O)c2[nH]nc(-c3ccc(F)cc3)c2C1c1ccccn1 (stereo unspecified) 2.45%, COC(=O)c1c(NC(=O)c2cc(=O)c3c(C)cc(C)cc3o2)sc2c1CCCC2 -1.94%, CCCNC(=O)c1ccc2c(c1)ncn2-c1ccc(C)cc1C -5.53%, COc1ccc(CNC(=O)C(C)n2nc(C)c3c(C)n(-c4ccccc4)nc3c2=O)c(OC)c1 (stereo unspecified) 2.88%, Cc1ccc(N2CC(C(=O)Nc3ccc(N(C)C)cc3)CC2=O)cc1Cl (stereo unspecified) 1.8%, CCOc1ccc(NC(=O)Cn2c(C)ccc(C#N)c2=O)cc1 -1.37%, COc1ccccc1-c1noc(-c2ccc(NCc3ccccc3)c([N+](=O)[O-])c2)n1 -0.999%
